Assay results as given in the supplement of paper PMC10849652.
About 7,900 targets were measured; listed, in parts, are those with a hit and a random draw of the rest. About 0.6% of all pairs of compound and target were hits. Values without a mark were called inactive.

Tests used:
Assay in all cases: log2 fold change, soluble protein after heating vs DMSO (PISA); higher = thermal stabilisation; K562 cells, 10 uM, 30 min; active = over 0.2 and 3.5 SD of the protein, either way, in both replicates (recomputed)
bafetinib = compound: Cc1ccc(NC(=O)c2ccc(CN3CC[C@H](N(C)C)C3)c(C(F)(F)F)c2)cc1Nc1nccc(-c2cncnc2)n1 [bafetinib]
Procedure, shortened: (§1)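 Aliquots of K562 cells (2×10^6 cells/mL) treated with 10 μM compound for 30 min were heated for 3 min over 48°C-58°C. After pooling and extraction in PBS with 0.5% NP-40 at 4°C, soluble protein from a 21,000xg, 90 min spin was quantified by TMTpro 16plex LC-MS/MS with channel sums equalised. Thermal stability is expressed against control samples, from duplicates, as a log2 fold change.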

[1] = compound: Cc1cccc(CC(=O)N2CCc3c2ccc(-c2cn(C)c4ncnc(N)c24)c3F)n1
Procedure, shortened: as §1

nilotinib = compound: Cc1cn(-c2cc(NC(=O)c3ccc(C)c(Nc4nccc(-c5cccnc5)n4)c3)cc(C(F)(F)F)c2)cn1 [nilotinib]
Procedure, shortened: as §1

[2] = compound: Cc1nc(Nc2n[nH]c3c2CN(C(=O)N[C@H](CN(C)C)c2ccccc2)C3(C)C)c2sccc2n1
Procedure, shortened: as §1

dasatinib = compound: Cc1nc(Nc2ncc(C(=O)Nc3c(C)cccc3Cl)s2)cc(N2CCN(CCO)CC2)n1 [dasatinib]
Procedure, shortened: as §1

[3] = compound: Cc1ncc(-c2ccnc(Nc3ccc(S(C)(=O)=O)cc3)n2)n1C(C)C
Procedure, shortened: as §1

[4] = compound: Cn1cc(-c2ccc3c(c2)CCN3C(=O)Cc2cccc(C(F)(F)F)c2)c2c(N)ncnc21
Procedure, shortened: as §1

[5] = compound: Cn1cc(-c2ccc3nnc(C(F)(F)c4ccc5ncccc5c4)n3n2)cn1
Procedure, shortened: as §1

tipifarnib = compound: Cn1cncc1[C@@](N)(c1ccc(Cl)cc1)c1ccc2c(c1)c(-c1cccc(Cl)c1)cc(=O)n2C [tipifarnib]
Procedure, shortened: as §1

mubritinib = compound: FC(F)(F)c1ccc(/C=C/c2nc(COc3ccc(CCCCn4ccnn4)cc3)co2)cc1 [mubritinib]
Procedure, shortened: as §1

[6] = compound: NC(=O)Nc1cc(-c2cccc(F)c2)sc1C(=O)N[C@H]1CCCNC1
Procedure, shortened: as §1

[7] = compound: NC(=O)c1cnc(N[C@@H]2CCCC[C@@H]2N)nc1Nc1cccc(-n2nccn2)c1
Procedure, shortened: as §1

[8] = compound: NC1(c2ccc(-c3nc4ccn5c(=O)[nH]nc5c4cc3-c3ccccc3)cc2)CCC1
Procedure, shortened: as §1

[9] = compound: NCC(=O)Nc1ccc(-n2nc(C(F)(F)F)cc2-c2ccc3c(ccc4ccccc43)c2)cc1
Procedure, shortened: as §1

entinostat = compound: Nc1ccccc1NC(=O)c1ccc(CNC(=O)OCc2cccnc2)cc1 [entinostat]
Procedure, shortened: as §1

vorinostat = compound: O=C(CCCCCCC(=O)Nc1ccccc1)NO [vorinostat]
Procedure, shortened: as §1

citarinostat = compound: O=C(CCCCCCNC(=O)c1cnc(N(c2ccccc2)c2ccccc2Cl)nc1)NO [citarinostat]
Procedure, shortened: as §1

silmitasertib = compound: O=C(O)c1ccc2c(c1)nc(Nc1cccc(Cl)c1)c1ccncc12 [silmitasertib]
Procedure, shortened: as §1

[10] = compound: O=C1NC(=O)C(c2cnc3ccccn23)=C1c1cn2c3c(cc(F)cc13)CN(C(=O)N1CCCCC1)CC2
Procedure, shortened: as §1

[11] = compound: c1cc(OCCN2CCCCC2)cc(-c2n[nH]c3ccc(-c4nnc[nH]4)cc23)c1
Procedure, shortened: as §1

Chain of UniProt Q6P3S6 (Q6P3S6 whole entry, looked up): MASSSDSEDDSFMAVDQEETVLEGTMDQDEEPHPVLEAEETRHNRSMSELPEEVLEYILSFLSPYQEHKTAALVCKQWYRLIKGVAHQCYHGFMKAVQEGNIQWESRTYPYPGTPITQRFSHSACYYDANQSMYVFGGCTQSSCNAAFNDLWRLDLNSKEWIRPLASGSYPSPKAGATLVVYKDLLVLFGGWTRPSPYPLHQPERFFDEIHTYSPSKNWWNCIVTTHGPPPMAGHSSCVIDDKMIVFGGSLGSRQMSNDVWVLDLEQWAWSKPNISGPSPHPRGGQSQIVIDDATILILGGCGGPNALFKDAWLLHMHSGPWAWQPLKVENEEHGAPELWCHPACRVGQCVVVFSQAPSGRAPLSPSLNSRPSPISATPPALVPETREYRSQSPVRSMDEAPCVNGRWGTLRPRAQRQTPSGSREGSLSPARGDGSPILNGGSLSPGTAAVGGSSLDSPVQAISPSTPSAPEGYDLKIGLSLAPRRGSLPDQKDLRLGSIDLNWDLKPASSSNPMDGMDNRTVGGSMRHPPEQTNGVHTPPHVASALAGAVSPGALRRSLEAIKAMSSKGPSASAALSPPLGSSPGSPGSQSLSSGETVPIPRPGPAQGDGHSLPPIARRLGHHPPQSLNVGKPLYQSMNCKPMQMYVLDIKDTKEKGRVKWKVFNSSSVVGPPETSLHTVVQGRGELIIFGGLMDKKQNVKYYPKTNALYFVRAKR
Chain of UniProt Q658Y4 (Q658Y4 whole entry, looked up): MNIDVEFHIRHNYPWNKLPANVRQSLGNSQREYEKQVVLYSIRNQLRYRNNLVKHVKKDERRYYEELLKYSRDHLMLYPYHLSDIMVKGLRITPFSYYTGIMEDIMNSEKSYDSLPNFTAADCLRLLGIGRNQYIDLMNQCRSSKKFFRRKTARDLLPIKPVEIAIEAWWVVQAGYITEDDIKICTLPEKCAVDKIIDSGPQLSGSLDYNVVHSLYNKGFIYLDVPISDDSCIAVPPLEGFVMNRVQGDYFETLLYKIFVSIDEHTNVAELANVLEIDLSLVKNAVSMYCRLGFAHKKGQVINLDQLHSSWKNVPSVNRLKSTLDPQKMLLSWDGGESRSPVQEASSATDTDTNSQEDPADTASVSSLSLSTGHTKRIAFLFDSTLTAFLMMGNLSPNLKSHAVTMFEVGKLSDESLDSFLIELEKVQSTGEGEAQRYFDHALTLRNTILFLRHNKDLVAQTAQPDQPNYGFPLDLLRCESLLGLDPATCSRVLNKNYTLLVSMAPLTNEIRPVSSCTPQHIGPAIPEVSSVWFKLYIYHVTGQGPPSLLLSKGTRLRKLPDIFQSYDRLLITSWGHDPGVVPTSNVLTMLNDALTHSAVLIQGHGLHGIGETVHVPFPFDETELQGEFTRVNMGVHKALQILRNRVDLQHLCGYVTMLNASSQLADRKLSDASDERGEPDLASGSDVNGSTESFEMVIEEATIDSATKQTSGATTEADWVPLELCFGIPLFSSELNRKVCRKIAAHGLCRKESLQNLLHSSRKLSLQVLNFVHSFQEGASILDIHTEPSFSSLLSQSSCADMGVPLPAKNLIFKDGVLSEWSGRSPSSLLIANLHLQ
Chain of UniProt Q7Z4V5 (Q7Z4V5 whole entry, looked up): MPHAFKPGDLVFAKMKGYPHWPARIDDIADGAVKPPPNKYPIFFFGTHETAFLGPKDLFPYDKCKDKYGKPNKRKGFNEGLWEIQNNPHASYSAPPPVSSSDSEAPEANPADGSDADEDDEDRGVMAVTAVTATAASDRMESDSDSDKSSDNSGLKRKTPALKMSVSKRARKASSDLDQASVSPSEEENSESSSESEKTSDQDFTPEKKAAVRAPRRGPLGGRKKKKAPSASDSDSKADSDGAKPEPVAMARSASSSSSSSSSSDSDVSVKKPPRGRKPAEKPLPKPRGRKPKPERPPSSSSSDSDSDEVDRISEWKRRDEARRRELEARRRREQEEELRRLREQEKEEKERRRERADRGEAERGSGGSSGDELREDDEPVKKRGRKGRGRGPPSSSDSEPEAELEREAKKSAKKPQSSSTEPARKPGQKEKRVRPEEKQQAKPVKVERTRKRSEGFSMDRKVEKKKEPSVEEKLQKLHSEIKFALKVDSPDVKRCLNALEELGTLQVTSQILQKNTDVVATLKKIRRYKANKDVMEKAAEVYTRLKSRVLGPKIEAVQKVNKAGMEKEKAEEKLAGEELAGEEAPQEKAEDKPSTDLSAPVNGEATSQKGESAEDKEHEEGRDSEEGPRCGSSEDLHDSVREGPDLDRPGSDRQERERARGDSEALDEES
Chain of UniProt P15260 (P15260 whole entry, looked up): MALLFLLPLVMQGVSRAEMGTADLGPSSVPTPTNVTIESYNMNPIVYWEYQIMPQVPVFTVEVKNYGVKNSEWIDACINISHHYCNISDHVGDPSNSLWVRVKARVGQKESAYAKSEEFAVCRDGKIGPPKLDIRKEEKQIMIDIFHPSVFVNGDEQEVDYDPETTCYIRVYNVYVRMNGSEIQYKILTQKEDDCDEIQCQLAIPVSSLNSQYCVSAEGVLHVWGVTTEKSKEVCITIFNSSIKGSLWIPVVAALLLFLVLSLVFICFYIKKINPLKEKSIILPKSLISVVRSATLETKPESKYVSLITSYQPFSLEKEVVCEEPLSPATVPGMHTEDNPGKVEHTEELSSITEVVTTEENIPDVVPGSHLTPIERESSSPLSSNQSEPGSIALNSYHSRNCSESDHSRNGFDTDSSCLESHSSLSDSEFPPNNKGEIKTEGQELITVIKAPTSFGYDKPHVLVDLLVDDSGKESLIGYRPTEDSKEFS
Chain of UniProt P69905 (P69905 whole entry, looked up): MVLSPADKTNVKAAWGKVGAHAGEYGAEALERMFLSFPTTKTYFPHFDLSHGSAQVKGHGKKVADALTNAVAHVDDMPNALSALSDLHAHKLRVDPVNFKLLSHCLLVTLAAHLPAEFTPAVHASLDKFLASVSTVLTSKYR
Chain of UniProt P0C0S5 (P0C0S5 whole entry, looked up): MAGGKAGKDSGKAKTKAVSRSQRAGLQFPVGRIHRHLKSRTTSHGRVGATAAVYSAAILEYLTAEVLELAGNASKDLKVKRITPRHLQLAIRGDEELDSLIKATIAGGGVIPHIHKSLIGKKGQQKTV
Chain of UniProt Q1KMD3 (Q1KMD3 whole entry, looked up): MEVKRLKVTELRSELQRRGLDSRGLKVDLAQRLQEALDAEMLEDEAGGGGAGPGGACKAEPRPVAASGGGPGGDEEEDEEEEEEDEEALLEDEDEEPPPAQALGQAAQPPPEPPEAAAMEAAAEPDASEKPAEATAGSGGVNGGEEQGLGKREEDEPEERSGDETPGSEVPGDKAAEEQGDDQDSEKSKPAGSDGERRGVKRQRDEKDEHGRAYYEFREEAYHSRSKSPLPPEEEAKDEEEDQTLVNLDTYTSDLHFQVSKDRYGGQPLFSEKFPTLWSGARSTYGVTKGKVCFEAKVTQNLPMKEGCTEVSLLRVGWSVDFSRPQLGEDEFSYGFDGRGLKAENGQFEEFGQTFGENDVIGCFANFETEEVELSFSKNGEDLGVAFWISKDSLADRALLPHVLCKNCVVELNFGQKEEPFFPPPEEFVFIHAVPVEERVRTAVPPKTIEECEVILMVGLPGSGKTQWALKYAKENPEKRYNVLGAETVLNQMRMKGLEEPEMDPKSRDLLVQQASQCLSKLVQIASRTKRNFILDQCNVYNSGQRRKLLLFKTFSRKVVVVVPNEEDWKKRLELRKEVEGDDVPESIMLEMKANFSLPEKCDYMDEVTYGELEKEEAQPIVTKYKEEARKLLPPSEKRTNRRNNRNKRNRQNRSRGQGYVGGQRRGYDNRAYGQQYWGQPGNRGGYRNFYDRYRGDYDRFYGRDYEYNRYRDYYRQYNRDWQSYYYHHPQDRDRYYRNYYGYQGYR
Chain of UniProt Q9UKD1 (Q9UKD1 whole entry, looked up): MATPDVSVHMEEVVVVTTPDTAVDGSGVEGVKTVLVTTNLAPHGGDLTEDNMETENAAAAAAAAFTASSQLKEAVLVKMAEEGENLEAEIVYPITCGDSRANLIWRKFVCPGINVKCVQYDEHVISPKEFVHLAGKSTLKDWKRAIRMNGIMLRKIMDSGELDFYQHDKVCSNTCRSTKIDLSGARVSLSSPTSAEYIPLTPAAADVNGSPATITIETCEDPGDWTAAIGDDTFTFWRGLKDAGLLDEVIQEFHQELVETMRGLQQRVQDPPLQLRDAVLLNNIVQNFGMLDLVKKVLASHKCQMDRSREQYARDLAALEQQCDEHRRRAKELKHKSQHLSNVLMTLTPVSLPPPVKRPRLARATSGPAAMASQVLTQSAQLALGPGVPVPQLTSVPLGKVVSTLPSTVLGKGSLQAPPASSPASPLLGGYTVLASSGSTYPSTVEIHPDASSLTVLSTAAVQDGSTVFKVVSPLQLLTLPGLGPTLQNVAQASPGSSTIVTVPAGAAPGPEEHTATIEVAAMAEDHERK
Chain of UniProt P14324 (P14324 whole entry, looked up): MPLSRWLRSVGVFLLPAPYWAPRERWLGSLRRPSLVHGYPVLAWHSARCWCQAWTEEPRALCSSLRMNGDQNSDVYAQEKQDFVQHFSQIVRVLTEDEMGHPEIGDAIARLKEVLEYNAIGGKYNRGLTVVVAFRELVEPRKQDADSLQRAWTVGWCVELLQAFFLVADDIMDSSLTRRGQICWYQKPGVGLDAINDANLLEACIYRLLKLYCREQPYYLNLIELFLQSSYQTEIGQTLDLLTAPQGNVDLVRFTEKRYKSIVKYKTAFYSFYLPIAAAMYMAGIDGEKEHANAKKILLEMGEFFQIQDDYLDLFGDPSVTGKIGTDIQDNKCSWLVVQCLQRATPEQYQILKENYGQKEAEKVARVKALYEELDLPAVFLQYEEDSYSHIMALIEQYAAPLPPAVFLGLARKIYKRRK

| Target | log2 fold change (bafetinib) | log2 fold change [1] | log2 fold change (nilotinib) | log2 fold change [2] | log2 fold change (dasatinib) | log2 fold change [3] | log2 fold change [4] | log2 fold change [5] | log2 fold change (tipifarnib) | log2 fold change (mubritinib) | log2 fold change [6] | log2 fold change [7] | log2 fold change [8] | log2 fold change [9] | log2 fold change (entinostat) | log2 fold change (vorinostat) | log2 fold change (citarinostat) | log2 fold change (silmitasertib) | log2 fold change [10] | log2 fold change [11] |
| --- | --- | --- | --- | --- | --- | --- | --- | --- | --- | --- | --- | --- | --- | --- | --- | --- | --- | --- | --- | --- |
| HBA1 (UniProt P69905) | -0.013 | 0.138 | 0.029 | 0.017 | 0.044 | 0.01 | 0.156 | 0.345 (active) | -0.084 | 0.024 | 0.016 | 0.032 | 0.003 | 0.103 | 0.059 | -0.031 | 0.007 | -0.036 | -0.037 | 0.012 |
| H2AZ1 (UniProt P0C0S5) | 0.173 | -0.204 | -0.138 | -0.029 | -0.092 | -0.006 | -0.369 | -0.133 | 0.013 | -0.083 | 0.067 | 0.258 | 0.444 | -0.038 | 0.135 | 0.19 | -0.058 | 0 | 0.086 | -0.032 |
| FBXO42 (UniProt Q6P3S6) | -0.014 | -0.006 | -0.006 | 0.028 | -0.036 | -0.026 | 0.137 | -0.007 | 0.006 | 0.059 | -0.048 | -0.087 | -0.176 | 0.061 | -0.028 | -0.03 | -0.001 | 0.006 | 0.013 | -0.026 |
| HNRNPK isoform 2 (UniProt P61978) | -0.03 | 0.007 | -0.084 | -0.206 | -0.072 | -0.136 | 0.031 | 0.017 | 0.007 | -0.024 | -0.045 | -0.086 | -0.073 | -0.093 | 0.056 | 0.065 | 0.05 | -0.017 | -0.137 | -0.038 |
| FDXR isoform 7 (UniProt P22570) | -0.012 | -0.162 | -0.031 | -0.015 | -0.245 | -0.042 | -0.023 | 0.038 | -0.002 | -0.643 (active) | -0.03 | -0.044 | -0.083 | -0.082 | -0.006 | 0.084 | 0.031 | -0.034 | -0.197 | -0.11 |
| HAUS4 (UniProt Q9H6D7) | -0.069 | 0.023 | 0.08 | 0.086 | 0.178 | 0.567 | -0.045 | -0.051 | -0.115 | -0.547 | 0.067 | -0.165 | 0.229 | -0.089 | 0.12 | 0.01 | -0.106 | 0.095 | 0.088 | -0.08 |
| FAM91A1 (UniProt Q658Y4) | -0.01 | 0.07 | -0.007 | 0.073 | -0.048 | 0.01 | 0.021 | -0.015 | -0.004 | 0.052 | -0.009 | -0.061 | -0.08 | -0.042 | -0.003 | 0.004 | -0.003 | 0.073 | -0.346 | -0.084 |
| HDGFL2 (UniProt Q7Z4V5) | -0.017 | -0.013 | -0.007 | -0.061 | 0.035 | -0.029 | -0.018 | -0.048 | 0.032 | 0.098 | -0.273 (active) | -0.05 | -0.022 | -0.052 | -0.139 | 0.024 | -0.032 | 0.033 | -0.093 | -0.018 |
| FANCI (UniProt Q9NVI1) | -0.043 | 0.041 | -0.13 | 0.113 | -0.118 | -0.085 | 0.075 | 0.098 | -0.027 | 0.086 | 0.139 | -0.069 | -0.281 (active) | -0.08 | 0.083 | 0.112 | 0.099 | -0.089 | 0.033 | -0.045 |
| GMEB2 (UniProt Q9UKD1) | 0.019 | 0.013 | 0.019 | -0.021 | -0.036 | -0.05 | -0.084 | -0.006 | -0.011 | -0.041 | -0.039 | -0.079 | 0.056 | -0.119 | 0.064 | 0.063 | 0.086 | 0.044 | -0.194 | -0.037 |
| IFNGR1 (UniProt P15260) | -0.262 | -0.027 | 0.075 | -0.015 | 0.154 | -0.126 | 0.123 | -0.123 | 0.119 | 0.299 | -0.116 | -0.068 | 0.27 | 0.051 | -0.123 | 0.058 | 0.014 | 0.055 | -0.118 | -0.086 |
| H2AFX (UniProt P16104) | 0.103 | -0.198 | -0.041 | -0.025 | 0.283 | -0.012 | -0.439 | -0.146 | 0.074 | -0.111 | 0.054 | 0.245 | 0.441 | 0.041 | 0.132 | 0.216 | -0.035 | 0.08 | 0.077 | -0.083 |
| HNRNPUL2 (UniProt Q1KMD3) | 0 | -0.083 | -0.001 | 0.033 | 0.098 | 0.097 | -0.147 | -0.035 | 0.03 | -0.137 | -0.04 | 0.02 | 0.153 | 0.017 | -0.026 | -0.004 | -0.077 | 0.046 | 0.15 | -0.104 |
| HECTD1 (UniProt Q9ULT8) | 0.025 | 0.029 | -0.111 | -0.141 | -0.104 | -0.022 | -0.058 | -0.032 | -0.088 | -0.144 | -0.036 | -0.087 | -0.017 | -0.01 | 0.042 | 0.06 | 0.123 | 0.075 | -0.027 | -0.17 |
| FDPS (UniProt P14324) | 0.057 | 0.204 | -0.156 | 0.035 | -0.392 | -0.027 | 0.209 | 0.441 | -0.258 | 0.39 | 0.009 | -0.136 | -0.48 | -0.14 | 0.001 | 0.215 | 0.142 | -0.108 | -0.026 | -0.069 |
| GPAT4 (UniProt Q86UL3) | -0.138 | -0.028 | -0.047 | 0.049 | -0.024 | -0.009 | 0.093 | -0.018 | -0.069 | -0.008 | -0.031 | 0.002 | -0.012 | -0.028 | -0.107 | -0.017 | 0.004 | -0.005 | -0.077 | -0.068 |
